In the supplement of paper PMC11732987, “Enantioselective OTUD7B fragment discovery through chemoproteomics screening and high-throughput optimisation” (Communications Chemistry, 2025):

These compounds were tested against T1, OTUD4 (UniProt Q01804) (assay: log2 ratio of Biotin-Ahx-Ub-VS probe labelling (fragment/DMSO); higher = less target engagement (more negative = stronger competition), active = hit call of the paper (q ≤ 0.05, log2 ratio ≤ -1)). Details: compound concentration: 200 uM; treatment time: 3 h.
T1 sequence (whole entry): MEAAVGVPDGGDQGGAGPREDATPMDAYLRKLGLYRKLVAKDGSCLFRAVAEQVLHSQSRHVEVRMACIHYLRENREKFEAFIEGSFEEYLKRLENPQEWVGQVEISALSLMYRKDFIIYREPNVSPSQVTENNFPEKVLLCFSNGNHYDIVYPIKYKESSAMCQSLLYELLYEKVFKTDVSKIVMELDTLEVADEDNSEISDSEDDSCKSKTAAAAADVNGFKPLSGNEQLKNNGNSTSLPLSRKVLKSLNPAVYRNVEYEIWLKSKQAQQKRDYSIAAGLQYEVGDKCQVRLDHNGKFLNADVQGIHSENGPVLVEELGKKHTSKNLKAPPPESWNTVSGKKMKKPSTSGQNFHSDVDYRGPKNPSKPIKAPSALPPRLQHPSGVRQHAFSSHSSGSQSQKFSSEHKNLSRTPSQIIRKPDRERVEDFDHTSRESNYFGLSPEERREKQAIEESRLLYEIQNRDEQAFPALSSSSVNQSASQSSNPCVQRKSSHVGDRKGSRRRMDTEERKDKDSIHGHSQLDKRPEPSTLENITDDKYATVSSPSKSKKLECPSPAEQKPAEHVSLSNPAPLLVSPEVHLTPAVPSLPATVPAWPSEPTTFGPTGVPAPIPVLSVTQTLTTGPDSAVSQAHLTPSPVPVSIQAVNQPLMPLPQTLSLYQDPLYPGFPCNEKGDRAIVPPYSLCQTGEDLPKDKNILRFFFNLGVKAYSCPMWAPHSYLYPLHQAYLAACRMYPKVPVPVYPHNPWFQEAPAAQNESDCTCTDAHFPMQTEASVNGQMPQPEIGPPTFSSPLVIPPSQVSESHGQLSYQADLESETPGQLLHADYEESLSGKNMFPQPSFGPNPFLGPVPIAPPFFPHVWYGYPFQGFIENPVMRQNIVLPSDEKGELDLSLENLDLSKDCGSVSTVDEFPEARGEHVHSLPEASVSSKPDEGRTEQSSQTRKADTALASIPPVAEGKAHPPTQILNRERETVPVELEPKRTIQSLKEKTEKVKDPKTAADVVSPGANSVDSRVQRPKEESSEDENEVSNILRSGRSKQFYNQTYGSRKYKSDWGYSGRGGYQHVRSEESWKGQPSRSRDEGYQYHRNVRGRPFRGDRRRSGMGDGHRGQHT
How it was run: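 Using Biotin-Ahx-Ub-VS at 0.5 µM final for 1 h, DUBs were labelled in HEK293T lysate (495 µg per sample) that had first been treated in triplicate with fragment at 200 µM or vehicle for 3 h. NeutrAvidin enrichment, LysC and trypsin digestion and diaPASEF LC-MS/MS followed. Spectronaut label-free quantities were global-median-normalised. Values are average log2 fragment/vehicle ratios by unpaired t-test, using proteins with ≥2 unique peptides.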

log2 ratio of Biotin-Ahx-Ub-VS probe labelling, inactive:
Cc1ccc(CN(C)C(=O)CCl)o1 0.05
O=C(CCl)N1CCC[C@@H]1c1ccon1 -0.381
COCC1C=CCCN1C(=O)CCl (stereo unspecified) -0.452
Cl.Cn1c(CNC(=O)CCl)nc2cccnc21 -0.388
Cc1cccc(C)c1NC(=O)CCl -0.228
O=C(CCl)N1CCCC1c1ccsc1 (stereo unspecified) -0.382
NC(=O)C1CCCCN1C(=O)CCl (stereo unspecified) -0.464
Cc1cnc2[nH]cc(CCNC(=O)CCl)c2c1 -0.139
Cc1ccc(CNC(=O)CCl)nc1C.Cl -0.29
O=C(CCl)N1CCN2C(=O)CCC2C1 (stereo unspecified) -0.461
O=C(CCl)N1CCOCCC1c1ccccc1 (stereo unspecified) -0.0459
O=C(CCl)N1CCc2[nH]c3ccccc3c2C1 -0.657
CN(CCC(O)c1ccc(Br)cc1)C(=O)CCl (stereo unspecified) -0.192
CC(NC(=O)CCl)c1cnn(C2CC2)c1 (stereo unspecified) -0.268
CCN(C(=O)CCl)C1CCS(=O)(=O)C1 (stereo unspecified) -0.679
COc1ccc(-c2csc(NC(=O)CCl)n2)cc1 -0.702
Cc1noc(N2CCN(C(=O)CCl)CC2)n1.Cl -0.163
O=C(CCl)N1CCCCCC1c1ncon1 (stereo unspecified) -0.759
O=C(CCl)N1CCc2sccc2C1 -0.819
O=C(CCl)Nc1ccc2c(c1)OC(F)(F)O2 -0.422
O=C(CCl)N(C1CCCC1)C1CCS(=O)(=O)C1 (stereo unspecified) 0.0168
